Data reported in PubChem BioAssay (NCI).
Compounds without any hit were thinned out: in the full panel of roughly 83,000, 20% have a hit.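 The endpoint reported here, percent growth, reads 100 for growth as untreated, 0 for no net growth and -100 for all cells dead.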 Unmarked numbers belong to inactive results. Active and inactive are the calls of the source. The calls were made as follows: active = growth percent below 10; inactive = the rest.

How the values were obtained:
Assay in all cases: NCI-60 one-dose screen, 48 h (100 = growth as untreated, 0 = no growth, -100 = all killed)
Details in all cases: 10 µM
[1] = test system: HCT-15 colon
[2] = test system: HT29 colon
[3] = test system: SNB-75 CNS
[4] = test system: SNB-19 CNS
[5] = test system: U251 CNS
[6] = test system: PC-3 prostate
[7] = test system: SK-MEL-5 melanoma
[8] = test system: UACC-62 melanoma
[9] = test system: LOX IMVI melanoma
[10] = test system: SK-MEL-28 melanoma

SMILES: COc1ccc2[nH]c(O)c(N=NC(=O)COc3ccc(NC(=O)Nc4ccc(Cl)c(Cl)c4)cc3)c2c1
- growth [1]: 56.1%
- growth [2]: -88.4% (active)
- growth [3]: -37% (active)
- growth [4]: 7.22% (active)
- growth [5]: -94.2% (active)
- growth [6]: -33.4% (active)
- growth [7]: -56.3% (active)
- growth [8]: 14.4%
- growth [9]: -100% (active)

SMILES: C/C(=C\CC/C=C(\C)CC/C=C(\C)CC[C@@H](O)C(C)(C)O)CC/C=C(\C)CC[C@@H](O)C(C)(C)O
- growth [1]: 21.1%
- growth [2]: -67% (active)
- growth [3]: 70.2%
- growth [4]: 61.4%
- growth [5]: 33.2%
- growth [6]: 7.84% (active)
- growth [7]: -16.3% (active)
- growth [8]: 46.2%
- growth [9]: 28.7%
- growth [10]: 38%

SMILES: O=C(CS(=O)(=O)c1oc(-c2ccc(Cl)cc2)nc1S(=O)(=O)c1ccccc1)N1CCCC1
- growth [1]: -89.3% (active)
- growth [2]: -40.6% (active)
- growth [3]: 55.7%
- growth [4]: 80.9%
- growth [5]: 37.5%
- growth [6]: 78.8%
- growth [7]: 84.2%
- growth [8]: 47.5%
- growth [9]: -100% (active)
- growth [10]: -100% (active)

SMILES: O=c1cc(-c2ccccc2)oc2cc(OCCCNCc3ccccc3)cc(O)c12
- growth [1]: -67.1% (active)
- growth [2]: -59.7% (active)
- growth [3]: 23.9%
- growth [4]: 48.2%
- growth [5]: -79.8% (active)
- growth [6]: -0.767% (active)
- growth [7]: -99.6% (active)
- growth [8]: -55.7% (active)
- growth [9]: -97.8% (active)

SMILES: CN1CCN(c2ccc(C(=O)/C=C/c3ccc(C#N)cc3)cc2)CC1
- growth [1]: 33.6%
- growth [2]: 35.4%
- growth [3]: 94.2%
- growth [4]: 79.3%
- growth [5]: 49.9%
- growth [6]: 94.7%
- growth [7]: 83.9%
- growth [8]: 79.9%
- growth [9]: 16.7%

SMILES: O=C(CSc1ccc(-c2ccc(Cl)cc2)nn1)Nc1ccc(Cl)c(C(F)(F)F)c1
- growth [1]: 25.9%
- growth [2]: 40.6%
- growth [3]: 58.6%
- growth [4]: 71.9%
- growth [5]: 73.1%
- growth [6]: 71.9%
- growth [7]: 55.9%
- growth [8]: 32.7%
- growth [9]: 47.3%
- growth [10]: 66.9%

SMILES: C#Cc1ccc(S(=O)(=O)Nc2cccc(-c3csc(NC(C)=O)n3)c2)cc1
- growth [1]: 67.1%
- growth [2]: 71.4%
- growth [3]: 60.4%
- growth [4]: 83.6%
- growth [5]: 81.8%
- growth [6]: 62.3%
- growth [7]: 43.2%
- growth [8]: 48.7%
- growth [9]: 54.6%

SMILES: CCCSc1nc(NC2CC2)c(C#N)c(-c2ccc(OC)cc2)n1
- growth [1]: 95.4%
- growth [2]: 90.1%
- growth [3]: 103%
- growth [4]: 70.3%
- growth [5]: 87.4%
- growth [6]: 95.3%
- growth [7]: 98.2%
- growth [8]: 83.7%
- growth [9]: 93.9%
- growth [10]: 118%

SMILES: O=C(Nc1nc2ccccc2s1)c1ccc(Br)cc1
- growth [1]: 85.8%
- growth [2]: 87.3%
- growth [3]: 107%
- growth [4]: 98.8%
- growth [5]: 107%
- growth [6]: 82.1%
- growth [7]: 70.5%
- growth [8]: 73.3%
- growth [9]: 82.9%

SMILES: COc1ccccc1[C@H]1C(C(=O)c2ccc(Cl)cc2)C2(N[C@@H]1c1ccccc1)C(=O)Nc1ccc(Cl)cc12 (stereo not given in full)
- growth [1]: 7.83% (active)
- growth [2]: -3.95% (active)
- growth [3]: 40.9%
- growth [4]: 21.2%
- growth [5]: 17%
- growth [6]: 13.3%
- growth [7]: -75.4% (active)
- growth [8]: -27.3% (active)
- growth [9]: -74.6% (active)
- growth [10]: 35.1%

SMILES: CO[C@@H]1CSS[C@H]1Cn1nc(-c2ccc(Oc3ccccc3)cc2)c2c(N)ncnc21
- growth [1]: 66.9%
- growth [2]: 51.1%
- growth [3]: 113%
- growth [4]: 71.8%
- growth [5]: 60%
- growth [6]: 51.7%
- growth [7]: 25.7%
- growth [8]: -11.1% (active)
- growth [9]: 53.7%
- growth [10]: -0.701% (active)

SMILES: COc1cc(OC(F)(F)F)ccc1C(=O)Nc1sc2c(c1C#N)CCC(=O)C2
- growth [1]: 14.6%
- growth [2]: 95%
- growth [3]: 93.7%
- growth [4]: 91.8%
- growth [5]: 7.29% (active)
- growth [6]: 37.6%
- growth [7]: 72.3%
- growth [8]: 65.6%
- growth [9]: 64.7%
- growth [10]: 121%

SMILES: COc1ccccc1[C@H]1C(C(=O)c2ccc(Cl)cc2)C2(N[C@@H]1c1ccccc1)C(=O)Nc1ccccc12 (stereo not given in full)
- growth [1]: -18.7% (active)
- growth [2]: -53.1% (active)
- growth [3]: 55.6%
- growth [4]: 13.7%
- growth [5]: -31% (active)
- growth [6]: 5.37% (active)
- growth [7]: -87.2% (active)
- growth [8]: -74.9% (active)
- growth [9]: -97.3% (active)
- growth [10]: -36.6% (active)

SMILES: CCOC(=O)C1NN(c2ccc(S(N)(=O)=O)cc2)c2nc3nc(-c4cccs4)cc(-c4cccs4)c3c(=O)n21 (stereo not given)
- growth [1]: 88.5%
- growth [2]: 73.9%
- growth [3]: 66.8%
- growth [4]: 96.4%
- growth [5]: 84.5%
- growth [6]: 80%
- growth [7]: 75.5%
- growth [8]: 74.8%
- growth [9]: 80.7%
- growth [10]: 73.1%

SMILES: O=C(CNc1nc(-c2ccccc2)cs1)Nc1ccc(Br)cc1
- growth [1]: -89.4% (active)
- growth [2]: -55.8% (active)
- growth [3]: -3.24% (active)
- growth [4]: -99.4% (active)
- growth [5]: -89.8% (active)
- growth [6]: -27.8% (active)
- growth [7]: -99.8% (active)
- growth [8]: -84.1% (active)
- growth [9]: -98.7% (active)
- growth [10]: -96.3% (active)

SMILES: COC(=O)C[C@](O)(CCCC(C)(C)O)C(=O)O[C@H]1C(OC)=C[C@@]23CCC(=O)N2CCc2cc4c(cc2[C@@H]13)OCO4
- growth [1]: 97.8%
- growth [2]: 93.6%
- growth [3]: 94.6%
- growth [4]: 84.4%
- growth [5]: 114%
- growth [6]: 89.5%
- growth [7]: 98.3%
- growth [8]: 89.5%
- growth [9]: 78%
- growth [10]: 103%

SMILES: Cc1cccc2cc(-c3cc(-c4ccccc4)nc(=O)[nH]3)c(Cl)nc12
- growth [1]: 64.1%
- growth [2]: 107%
- growth [3]: 89.1%
- growth [4]: 68%
- growth [5]: 62.6%
- growth [6]: 77.6%
- growth [7]: 96.3%
- growth [8]: 80.1%
- growth [9]: 54.1%
- growth [10]: 103%

SMILES: Cc1ccc(/C=C/C(=O)c2ccc(NC(=O)CSc3nnc(-c4c[nH]c5ccccc45)n3-c3ccccc3)cc2)c(C)c1
- growth [1]: 51.4%
- growth [2]: 65.5%
- growth [3]: 92.6%
- growth [4]: 72.2%
- growth [5]: 13.1%
- growth [6]: 48.6%
- growth [7]: 88.3%
- growth [8]: 72.8%
- growth [9]: 13.3%
- growth [10]: 80.9%

SMILES: COc1ccc(C(=O)/C=C/c2cc(F)cc(C(F)(F)F)c2)cc1S(N)(=O)=O
- growth [1]: -77.9% (active)
- growth [2]: -68.3% (active)
- growth [3]: 63.2%
- growth [4]: -92.6% (active)
- growth [5]: -72.9% (active)
- growth [6]: -10.2% (active)
- growth [7]: 3.71% (active)
- growth [8]: -55.5% (active)
- growth [9]: -91.3% (active)
- growth [10]: -68.4% (active)

SMILES: Cc1ccc(NCC(=O)Nn2c(COc3ccccc3)nc3ccccc3c2=O)cc1
- growth [1]: 93%
- growth [2]: 92.4%
- growth [3]: 23.4%
- growth [4]: 6.78% (active)
- growth [5]: 62.2%
- growth [6]: 74.2%
- growth [7]: 85.9%
- growth [8]: 61.3%
- growth [9]: 91.6%
- growth [10]: 91.3%

SMILES: COc1ccccc1C(=O)NNC(=O)CSc1nc2c(c(=O)[nH]1)CCCC2
- growth [1]: 110%
- growth [2]: 113%
- growth [3]: 99.3%
- growth [4]: 101%
- growth [5]: 104%
- growth [6]: 83.4%
- growth [7]: 99.3%
- growth [8]: 95.2%
- growth [9]: 96.9%
- growth [10]: 110%

SMILES: COc1cccc(-c2nn(-c3ccccc3)cc2-c2ccnc(NCCCNC(=O)Nc3ccc(F)cc3)c2)c1
- growth [1]: -16.3% (active)
- growth [2]: -7.83% (active)
- growth [3]: 0.286% (active)
- growth [4]: 6% (active)
- growth [5]: 8.94% (active)
- growth [6]: 3.99% (active)
- growth [7]: -71% (active)
- growth [8]: 11.4%
- growth [9]: 3.45% (active)
- growth [10]: -3.54% (active)

SMILES: O=C1NC(=NC23CC4CC(CC(C4)C2)C3)N/C1=C\c1ccc2ncsc2c1
- growth [1]: -3.34% (active)
- growth [2]: 13.6%
- growth [3]: -44.1% (active)
- growth [4]: 6.09% (active)
- growth [5]: 10.2%
- growth [6]: 11.4%
- growth [7]: 2.01% (active)
- growth [8]: 7.15% (active)
- growth [9]: 2.05% (active)
- growth [10]: 0.351% (active)

SMILES: Cc1ccc(-c2cc(C(=O)N=Nc3c(O)[nH]c4ccccc34)c3ccccc3n2)cc1
- growth [1]: 7.91% (active)
- growth [2]: 37.9%
- growth [3]: 85.7%
- growth [4]: 58%
- growth [5]: 27.2%
- growth [6]: 48.5%
- growth [7]: 36.9%
- growth [8]: 61.6%
- growth [9]: -40.4% (active)
- growth [10]: 59.4%

SMILES: COc1ccc(CN2[C@@H](C(=O)NCc3ccc(C(=O)NO)cc3)Cc3c([nH]c4ccccc34)[C@@H]2C2CC2)cc1
- growth [1]: 19.5%
- growth [2]: 10.9%
- growth [3]: -12% (active)
- growth [4]: 34.4%
- growth [5]: 24.8%
- growth [6]: 30.2%
- growth [7]: -19.9% (active)
- growth [8]: 3.09% (active)
- growth [9]: 11.7%
- growth [10]: 24.8%

SMILES: CCOC(=O)N/C(=C1/OCCN1C)[P+](c1ccccc1)(c1ccccc1)c1ccccc1
- growth [1]: 98.5%
- growth [2]: 60.3%
- growth [3]: 84.3%
- growth [4]: 71.6%
- growth [5]: 66.3%
- growth [6]: 50.5%
- growth [7]: 82.8%
- growth [8]: 51%
- growth [9]: 57.5%
- growth [10]: 61.3%
